Shown are actives, neighbours in structure and some others; about 2.4% of the full set was active somewhere.
WRN helicase inh – inhibitors of human WRN helicase. Potency, µM (titrated, usually from 114 µM), for inactives: at the top dose activity change, negative = inhibition, usual class: inhibitors. WRN helicase unwinding, fluorescent forked duplex, kinetic. Q14191. 0.46% of 360,000 active; further: potency means the concentration at half of the fitted maximal effect; on the % scale 0 is the no-effect control and ±100 the full control effect; nearly all actives have a fitted effect of over 55% in size
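WRN at 20 nM final was preincubated with compound for 15 min at room temperature; reaction started with 100 nM forked duplex oligonucleotide carrying fluorophore and quencher plus 2 mM ATP (final). Unwinding followed kinetically by red fluorescence (ex 525/em 598 nm).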
Pol beta inh – DNA polymerase beta (human) inhibition; P06746; Pol beta primer extension/strand displacement, fluorescence kinetic; Potency, µM (highest dose often 114 µM), without a hit: at the highest dose activity change, negative = inhibition, actives largely listed as inhibitors; 1.3% of 340,000 active; AID 485314; further: potency means the concentration at half of the fitted maximal effect; on the % scale 0 is the no-effect control and ±100 the full control effect
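Curves were derived by four-parameter Hill fits of normalized qHTS data. The kinetic fluorescent primer-extension read was taken at 0 and 10 min after 50 nM substrate, following a 15 min room-temperature preincubation of 10 nM enzyme with compounds.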
POLI inh – inhibitors of human DNA polymerase iota | AID 588590 | Pol iota fluorescent replication assay, 10 min | Potency, µM (doses to about 115 µM), without a hit: at the highest dose activity, negative = inhibition, usual class: inhibitors | Q9UNA4 | 1% of 390,000 active; further: potency means the concentration at half of the fitted maximal effect
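Pol iota at 10 nM preincubated 15 min with compounds at room temperature; reaction started with fluorescent substrate, 50 nM final. Fluorescence read kinetically at 0 and 10 min; buffer-only wells as negative control.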
Pol eta inh-1 – DNA polymerase eta (human) inhibition; Potency, µM (highest dose often 114 µM), for the others: top-dose activity change, negative = inhibition, actives largely listed as inhibitors; AID 588591; 1.2% of 390,000 active; Q9Y253; recombinant Pol eta, fluorescent DNA replication assay; further: potency means the concentration at half of the fitted maximal effect; on the % scale 0 is the no-effect control and ±100 the full control effect
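Pol eta at 10 nM preincubated with compounds 15 min at room temperature; reaction started with fluorescent substrate (50 nM final) and read kinetically at 0 and 10 min.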
FEN1 inhibitor – inhibitors of human flap endonuclease 1. P39748. Recombinant FEN1 flap cleavage, fluorescence, 15 min. Potency, µM (doses to about 114 µM), inactives show at the top dose activity change, negative = inhibition, usual class: inhibitors. 0.35% of 390,000 active. AID 588795; further: potency means the concentration at half of the fitted maximal effect; on the % scale 0 is the no-effect control and ±100 the full control effect; nearly all actives have a fitted effect of over 65% in size
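In this screen, 50 nM flap DNA substrate was added to 10 nM FEN1 pretreated with compound for 15 min at room temperature; cleavage was followed with reads at 0 and 15 min, and Hill fitting gave concentration–response parameters.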
Pol kappa inh-1 – DNA polymerase kappa (human) inhibition | 0.53% of 400,000 active | AID 588579 | purified Pol kappa, fluorescent DNA synthesis assay, 10 min | Potency, µM (highest dose often 107 µM), without a hit: top-dose activity, negative = inhibition, usual class: inhibitors | Q9UBT6; further: potency means the concentration at half of the fitted maximal effect; on the % scale 0 is the no-effect control and ±100 the full control effect
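Inhibition of 10 nM Pol kappa is measured by a fluorescent read-out at 0 and 10 min following addition of 50 nM substrate (final), with a 15-min room-temperature compound preincubation.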
GALK inh confirm – confirmation of human galactokinase (GALK) inhibitors; shares compounds with Pol eta inh-1; purified GALK, Kinase-Glo ATP depletion luminescence; Potency, µM (doses to about 115 µM), for inactives: at the highest dose activity, negative = inhibition, hits mostly inhibitors; 70% of 150 active
Redox cycling – redox cycling activity in phenol red-HRP assay | Potency, µM (series often up to 115 µM), for the others: at the top dose activity change, negative = H2O2 signal, usual class: inhibitors | Phenol red-HRP H2O2 redox cycling, absorbance 600 nm | 40% of 150 active | shares compounds with Pol eta inh-1
HEK293 tox – HEK-293 cytotoxicity, GALK inhibitor secondary | 10% of 170 active | Potency, µM (doses to about 46.1 µM), for inactives: top-dose activity change, negative = cytotoxicity, actives largely listed as inhibitors | HEK-293 viability, ATP luminescence (CellTiter-Glo), 24/48 h | shares compounds with Pol eta inh-1; further: potency means the concentration at half of the fitted maximal effect; on the % scale 0 is the no-effect control and ±100 the full control effect
Pol kappa inh-2 – confirmation of human DNA polymerase kappa inhibitors | shares compounds with Pol eta inh-1 | purified Pol-kappa, fluorescent strand-displacement substrate | Potency, µM, most hits filed as inhibitors | 76% of 920 active; further: potency means the concentration at half of the fitted maximal effect
Pol eta inh-2 – confirmation of human DNA polymerase eta inhibitors | shares compounds with Pol eta inh-1 | Pol eta primer extension, TAMRA/BHQ fluorescence, 10 min | Potency, µM, hits mostly inhibitors | 64% of 2,600 active; further: potency means the concentration at half of the fitted maximal effect
* = called active by the depositor; i = inactive; ? = inconclusive; . = no result given; [ ] = dose if it differs, or a comment. The call rests on the fitted dose curve; in most records, active means well fitted curve in the direction sought with a large enough effect; inconclusive means small, poorly fitted or top-dose-only effect, or another doubt; inactive means no such curve, though single readings can be large; an effect the other way counts as inactive or inconclusive.

SMILES	WRN helicase inh	Pol beta inh	POLI inh	Pol eta inh-1	FEN1 inhibitor	Pol kappa inh-1	Pol eta inh-2	others
COc1ccc2c(CNCCc3ccc(SC)cc3)c(C(=O)O)n(Cc3ccc(F)cc3)c2c1	.	2%	-19%	-12%	-3%	-1%	.
N#Cc1c(SCC(=O)Nc2nc3ccccc3s2)sc2c(O)cc(=O)[nH]c12	40µM*	.	6.3µM*	4.5µM*	18µM*	13µM*	30*	Pol kappa inh-2=19*
Cc1cc(NC(=O)c2cc(S(=O)(=O)N3CCCCC3)ccc2C)no1	-25%	.	?	22µM*	7%	?	?
CCn1nnnc1Sc1nc(C)nc2scc(-c3ccccc3)c12	.	.	-20%	.	-2%	7%	.
CCn1c(C(=O)N2CCCC(C(=O)N3CCN(c4cc(C)ccc4C)CC3)C2)cc2sccc21 (stereo unspecified)	.	3%	-2%	-22%	-14%	-5%	.
Cc1cccc(S(=O)Cc2ccc(C(=O)NC3CCCCCC3)o2)c1 (stereo unspecified)	.	1%	11%	-4%	1%	-4%	.
O=C(CN1C(=O)c2ccccc2C1=O)Nc1sc2c(c1C(=O)NCc1ccco1)CCCC2	-9%	1%	?	?	3%	-29%	.
CCC(=O)Oc1ccc(/C=C(\C#N)c2nc3ccccc3[nH]2)cc1OC	.	1%	64%	.	-21%	-18%	.
Cc1nnc(NC(=O)CSc2nnc(-c3ccco3)n2C(C)C)s1	-2%	-7%	84%	-7%	4%	-5%	.
Cc1cc(=O)oc2c(CN3CCC(C)CC3)c(O)c(Cl)cc12	?	16µM*	?	13µM*	-13%	?	?
O=C(/C=C/c1ccco1)NC(=S)NNC(=O)c1ccco1	-6%[11.6 µM]	?	?	50µM*	2%	-32%	.	Pol kappa inh-2=?
CC(/C=C/c1ccco1)=N/NC(=O)c1ccccc1Cl	-19%	2%	-14%	?	-2%	-1%	.
Cc1nn(Cc2noc(C(=O)NCC3CCCO3)n2)c(C)c1Br (stereo unspecified)	3%[57.1 µM]	8%	18%	-20%	7%	10%	.	GALK inh confirm=-8%;Redox cycling=4%;HEK293 tox=-5%
O=C(O)c1cc(NN=C2c3ccccc3-c3ccccc32)ccc1Cl	?	50µM*	?	22µM*	?	?	38*
CC(=O)Nc1ccc(SCC(=O)c2ccc(Br)s2)cc1	-30%	3%	?	-15%	1%	1%	.
COc1ccc(C2=Nn3c(nnc3-c3ccccc3OC)SC2)cc1OC1CCOC1 (stereo unspecified)	.	.	24%	-6%	8%	45µM*	.	Pol kappa inh-2=4.2*
Nc1c(C(=O)Nc2cccc(C(=O)O)c2)sc2nc3c(cc12)CCCC3	-11%[11.6 µM]	1%	23%	?	-1%	-9%	?	Pol kappa inh-2=21*
COc1ccc(-c2nc(SCC(=O)Nc3ccc4c(c3)OCCO4)c(-c3ccc(F)cc3)[nH]2)cc1OC	.	3%	i	-24%	5%	45%	.
O=C(Nc1nnc(S(=O)(=O)N2CCCc3ccccc32)s1)c1ccccc1Br	.	-20%	12%	79µM*	-7%	-1%	?	Pol kappa inh-2=?
CC(=O)C1=C(C)OC2(O)c3ccccc3C(=O)C12O (stereo unspecified)	37%	9%	1µM*	79µM*	0%	-10%	?
O=C(O)C1Cc2ccccc2CN1S(=O)(=O)/C=C/c1ccccc1 (stereo unspecified)	-1%	-3%	36%	-20%	11%	-16%	.
COc1cc(CCc2ccccc2)c(C(=O)O)c(O)c1C/C=C(/C)CCC=C(C)C	?	.	?	32µM*	?	79µM*	85*	Pol kappa inh-2=?
Cc1ccc2nc(Cl)c(/C=N/Nc3ccc(C(=O)O)cc3)cc2c1	-32%	-21%	-37%	22µM*	45µM*	?	27*
O=C1c2cccc3cccc(c23)C(=O)N1CCN1CCN(C(=S)Nc2ccc(F)cc2)CC1	.	5%	.	.	.	.	.
CC(=O)N=c1c(C#N)cc2c(=O)n3cccc(C)c3nc2n1Cc1ccco1	-28%[57.1 µM]	?	40µM*	32µM*	-21%	-22%	?
SMILES	WRN helicase inh	Pol beta inh	POLI inh	Pol eta inh-1	FEN1 inhibitor	Pol kappa inh-1	Pol eta inh-2	others
O=C(O)c1ccc(/C=N/NC(=O)c2cc3ccccc3cc2O)cc1	?	.	16µM*	22µM*	?	50µM*	?
O=C(Nc1ccc2nn(-c3ccccc3)nc2c1)c1cc2ccccc2o1	.	-1%	?	-2%	12%	-19%	.
COc1ccc(/C=c2\[nH]c(=O)/c(=C/c3ccc(OC)cc3)[nH]c2=O)cc1	.	.	20%	.	10%	11%	.
c1ccc2c(-c3ccncc3)c[nH]c2c1	-13%	-2%	-5%	-17%	-10%	-12%	.
COc1ccc(NC(=O)Cn2nnc(C(=O)NCc3ccccc3)c2N)c(OC)c1	7%	?	?	10%	11%	2%[60.1 µM]	.
Cc1cc2nc(CO)[nH]c2cc1C	4%	7%	-3%	-9%	2%	7%	.
COc1ccc(OCCCC(=O)OCC(=O)Nc2ncc(Cl)cc2Cl)cc1	?	.	?	40µM*	-16%	-31%	85*	Pol kappa inh-2=?
COc1ccc(/C=N/NC(=O)c2cc(C34CC5CC(CC(C5)C3)C4)[nH]n2)cc1O	-18%	-14%	10%	-21%	-28%	-8%	.
Cc1cc(C)cc(NC(c2cccc(Cl)c2)c2nnc(-c3ccccc3)o2)c1 (stereo unspecified)	.	16%	-8%	-22%	-26%	-23%	.
